{
  "source": "PubChem BioAssay (NCATS)",
  "note": "Records with an inconclusive call do not appear. Active and inactive are the calls of the source. Calls come from the whole dose curve; as a rule, active = well fitted cell-killing curve with a large enough effect; inconclusive = small, poorly fitted or top-dose-only effect, or effect the other way; inactive = no such curve, though single readings can be large or run the other way. Potency is the fitted concentration of half-maximal effect.",
  "data": [
    {"assay": "Viability qHTS for spleen associated tyrosine kinase inhibitor (SYKi) drug resistant MV4-11 cells (AID 1963824); note: nearly all actives have a fitted effect of over 35% in size", "conditions": "SYKi-resistant MV4-11 viability, CellTiter-Glo, 72 h; series mostly up to 45 µM; viability, % of control: at the top concentration", "in_short": "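SYK inhibitor-resistant MV4-11 AML cells, 500 per well, added to predispensed compounds and incubated 72 hr at 37 C, 5% CO2. Viability measured by CellTiter-Glo luminescence after 10 min at room temperature.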", "values": [
      {"smiles": "O=C(Nc1cnccc1Cl)N1CCN(Cc2ccc3c(c2)OC(F)(F)O3)CC1", "Potency": "5.9 µM (active)"},
      {"smiles": "N#Cc1ccc(COc2ccc(-c3cccc4nc(NC(=O)C5CC5)nn34)cc2)cn1", "Potency": "0.651 µM (active)"},
      {"smiles": "CCN(Cc1cccnc1)C(=O)CN(c1ccc(OC)nc1)S(=O)(=O)c1ccccc1C", "viability, % of control": "87.6% (inactive)"},
      {"smiles": "O=C(Nc1ccc(Cl)cc1)C1CCCN(C(=O)c2cccc(-c3ccco3)c2)C1", "note": "(stereo not drawn)", "Potency": "8.2 µM (active)"},
      {"smiles": "COc1ccc([C@@]2(O)c3c(ccc4c3OC(C)(CCC=C(C)C)C=C4)NC(=O)[C@@H]2OC)cc1", "note": "(stereo partly drawn)", "viability, % of control": "21.9% [at 17.3 µM] (inactive)"},
      {"smiles": "COc1ccc(Oc2c(Cl)cnn(C3c4ccccc4-c4ccccc43)c2=O)cc1", "Potency": "14.6 µM (active)"},
      {"smiles": "Cc1cc2c(F)c(Oc3ncnn4cc(OCC(C)O)c(C)c34)ccc2[nH]1", "note": "(stereo not drawn)", "Potency": "8.2 µM (active)"},
      {"smiles": "C[C@]12CC/C(=N\\OCC(=O)O)C=C1CC[C@@H]1[C@@H]2[C@@H](O)C[C@@]2(C)[C@H]1CC[C@]2(O)C(=O)CO", "viability, % of control": "106% (inactive)"},
      {"smiles": "C=C1C(=O)OC2CC(COC(=O)C(C)C)=C(C(C)CCCOC(C)=O)[C@@H](OC(C)=O)C12", "note": "(stereo partly drawn)", "Potency": "8.93 µM (active)"},
      {"smiles": "CCC(C)C1NC(=O)C(Cc2ccccc2)NC(=O)C(CCCCCC(=O)C(O)CO)NC(=O)C2CCCCN2C1=O", "note": "(stereo not drawn)", "Potency": "1.93 µM (active)"},
      {"smiles": "C=C1CC2OC(=O)C(COC)C2C(OC(=O)/C(C)=C\\C)CC2(C)OC1=CC2=O", "note": "(stereo not drawn)", "Potency": "0.805 µM (active)"},
      {"smiles": "COc1ccc2c(c1)OC[C@]1(O)c3cc4c(cc3O[C@H]21)OCO4", "viability, % of control": "71.9% (inactive)"},
      {"smiles": "CCn1c(=O)n([C@H]2CCCN(c3nccc(-c4cc5ccccc5o4)n3)C2)c2ccccc21", "Potency": "23.1 µM (active)"}
    ]}
  ]
}
